Assay outcomes deposited in PubChem BioAssay by Broad Institute.
TRPM1 prom inh – MITF TRPM1 promoter inhibition in SK-MEL-5 cells. inhibition, % at 12.5 µM. actives 0.83% (n = 330,000). SK-MEL-5 TRPM1 promoter luciferase, 24 h;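 active means mean inhibition across replicates of 60% or more, whatever share of single replicates reaches that level; inconclusive means some that reach 60%, reason not given; inactive means mean inhibition across replicates below 60%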
LGR2 antag – blocks bursicon-induced cAMP signaling via Drosophila LGR2 | HEK293 LGR2, CRE-luciferase, bursicon-stimulated, 4 h | inhibition, % at 9.99 µM | actives 0.35% (n = 380,000);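 active means drop in luminescence signal, shown as inhibition above about 50% in the replicate tests, limit read from the data, passing the limit was not always enough; inconclusive means probably only some replicates passing the limit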;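 further: agonist challenge used bursicon conditioned medium at about half maximal strength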
PAX8 inh HTS – lowers PAX8-driven luciferase in RMG-I cells; RMG-I TPO-luciferase reporter, SteadyGlo, 24 h; inhibition, % at 12.6 µM; actives 1.2% (n = 360,000);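 active means mean replicate inhibition at least 60% with every replicate also reaching 60%; inconclusive means only one of the two criteria is met; inactive means mean below 60% and not all replicates reaching 60%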;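 further: luciferase light reporting Pax8 driven TPO promoter activity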
Shn3 inh set2 – inhibitors of Schnurri-3 3'UTR reporter in osteoblasts. Clone20 osteoblast Shn3 3'UTR firefly luciferase, 24 h. inhibition, % at 12.5 µM. actives 0.52% (n = 360,000);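 active means mean inhibition of at least 75% with every replicate also reaching 75%; inconclusive means mean inhibition at least 75% but some replicate below; inactive means mean inhibition below 75%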
LMP1 NFkB inh – inhibitors of Epstein-Barr LMP1-induced NF-kappaB reporter; LMP1-induced NF-kappaB luciferase reporter cells, luminescence; inhibition, % at 12.5 µM; actives 0.69% (n = 350,000); in the data active means inhibition above about 41%; inconclusive means no clear call, values can overlap the other calls
EWS-Fli inh – inhibitors of EWS/Fli oncoprotein transcriptional activity | AID 651661 | actives 0.67% (n = 350,000) | A673 NR0B1-luciferase reporter, viability-normalised | inhibition, % at 12.6 µM;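 active means mean inhibition of at least 50% after viability correction, with every replicate also passing that limit; inconclusive means mean reaches 50% but only one of two replicates passes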;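 further: firefly luciferase signal divided by Alamar Blue viability fluorescence both relative to DMSO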
Numbers stand for hits; – = inactive; ? = inconclusive; · = no result shown. Sampled rows, rich in hits. Any-hit rate of the full collection: about 2.2%.

SMILES | TRPM1 prom inh | LGR2 antag | PAX8 inh HTS | Shn3 inh set2 | LMP1 NFkB inh | EWS-Fli inh
COc1ccc2c3c([nH]c2c1)[C@@H](CO)N(C(=O)CN(C)C)CC31CCN(CC2CC2)CC1 | · | – | – | · | · | –
CCCN1CCC(=NNc2ccc(S(=O)(=O)N(CC)CC)cc2[N+](=O)[O-])CC1 | – | – | – | – | – | 61
CC(C)(C)OC(=O)N1CCC[C@@H]1CO | – | · | · | – | – | ·
COc1cc(/C=C2\SC(=Nc3ccccc3OC)NC2=O)ccc1O | – | – | 71 | – | – | –
O=C(CCl)N(CCCNC(=O)C(F)(F)F)c1ccc([N+](=O)[O-])cc1 | – | – | – | – | – | –
COC(=O)[C@H]1[C@H](CO)[C@H]2Cn3c(ccc(-c4cccc(F)c4)c3=O)[C@H]2N1CC1CC1 | · | – | · | · | · | –
O=C(C[C@@H]1CC[C@H]2[C@@H](COC[C@H](O)CN2C(=O)Nc2ccc(Cl)c(Cl)c2)O1)NCc1ccc(Cl)cc1 | · | – | 95 | · | · | –
COc1ccc(S(=O)(=O)N(C)C[C@@H]2Oc3ccc(NC(=O)Nc4ccc(C(F)(F)F)cc4)cc3CC(=O)N([C@@H](C)CO)C[C@@H]2C)cc1 | · | – | 66 | · | · | –
CN(CC(=O)Nc1ccccc1Cl)C(=O)COC(=O)c1ccc(Cl)nc1 | – | – | – | – | – | –
Cc1ccc(C(=O)C[n+]2ccccc2)cc1 | – | – | – | – | 68 | –
C[C@@H]1C2CC(C/C2=N\NC(=O)c2ccncc2)C1(C)C (stereo partly specified) | – | – | – | – | 72 | ·
Cc1nnc(SCC(=O)Nc2cc(-c3cc(C)c(C)cc3C)nn2-c2ccccc2)s1 | – | – | – | – | 50 | –
Cn1c(N)c(C(=O)COC(=O)c2ccccc2C(=O)c2ccc(Cl)c([N+](=O)[O-])c2)c(=O)n(C)c1=O | 92 | · | · | – | – | ·
C[C@@H]1CN([C@@H](C)CO)C(=O)c2cccc(NC(=O)Nc3ccc(C(F)(F)F)cc3)c2O[C@@H]1CN(C)Cc1ccc(C(=O)Nc2ccccc2N)cc1 | · | – | – | · | · | –
N#Cc1cccc(-c2ccc([C@@H]3[C@H]4CN(C(=O)Nc5cccc(F)c5)CCCCN4[C@H]3CO)cc2)c1 | · | – | – | · | · | –
COc1ccccc1-c1noc(-c2cccs2)n1 | – | – | · | – | – | –
O=C(C[C@H]1C=C[C@H](NC(=O)c2ccc(F)cc2)[C@H](CO)O1)NCc1ccncn1 | · | – | – | · | · | –
CC(C)C[C@H](N)c1nnc(SCC(=O)Nc2ccc(Br)cc2)o1 | – | – | – | – | – | ·
C[C@H](CO)N1C[C@H](C)[C@H](CN(C)C(=O)C2CC2)Oc2cc(-c3ccccc3F)ccc2S1(=O)=O | · | – | · | · | · | –
C[C@@H]1CN([C@@H](C)CO)C(=O)c2cc(NS(=O)(=O)c3ccc(F)cc3)ccc2O[C@@H](C)CCCCO[C@H]1CN(C)Cc1ccccc1 | · | – | – | · | · | –
Nc1ccccc1SC1CC(=O)N(c2ccccc2Cl)C1=O (stereo unspecified) | – | – | – | – | 47 | –
COC(=O)CSc1ncccc1-c1nc2ccccc2[nH]1 | – | · | · | – | – | ·
O=C(Cc1cccc2ccccc12)Nc1ccc(-c2cc3ccccc3oc2=O)cc1 | – | · | · | – | 55 | ·
COC(=O)C1(N2C(=O)O[C@@H](Cc3ccccc3)[C@H]2/C=C/C2CC2)CCCC1 | · | · | – | · | · | –
CCS(=O)(=O)N1CC2(CN[C@@H](CO)c3c2c2ccc(OC)cc2n3C)C1 | · | – | · | · | · | –
SMILES | TRPM1 prom inh | LGR2 antag | PAX8 inh HTS | Shn3 inh set2 | LMP1 NFkB inh | EWS-Fli inh
Cc1cc(S(=O)(=O)c2ccc(Cl)cc2)nc(S(=O)(=O)c2ccc(Cl)cc2)c1C#N | · | – | 83.3 | 90.8 | 52.3 | 64.2
Cc1noc(C)c1S(=O)(=O)N(C)C[C@H]1OCCCC[C@@H](C)Oc2ccc(NC(=O)Nc3ccc(F)cc3)cc2C(=O)N([C@@H](C)CO)C[C@H]1C | · | – | – | · | · | –
CC(=O)Nc1cccc(-c2cc(NC(C)=O)c3ncc(-c4cccc(C(C)=O)c4)n3c2)c1 | · | · | – | – | · | –
O=C(Nc1cccc(F)c1)N1CCCCN2[C@@H](CO)[C@H](c3ccc(C#Cc4cccnc4)cc3)[C@@H]2C1 | · | – | – | · | · | –
O=[N+]([O-])c1ccc(O)c(-c2cc(C(F)(F)F)nc(-c3ccccc3)n2)c1 | 89 | – | 107 | 90 | – | –
N#C/C(=C/c1ccc(N2CCOCC2)o1)c1ccc(Cl)cc1 | – | · | · | 91 | – | ·
COc1cc(/C=N/Nc2nc3c(c(=O)n(C)c(=O)n3C)n2Cc2ccccc2)ccc1OC(=O)c1ccco1 | – | 51 | – | – | – | –
CCCCCCCCCCC[N+](C)(C)CC/C=C1/c2ccccc2Sc2ccc(Cl)cc21 | – | · | · | 92 | – | ·
C[C@H]1CN([C@@H](C)CO)C(=O)Cc2cc(NC(=O)Nc3ccc(C(F)(F)F)cc3)ccc2O[C@H]1CN(C)C(=O)Nc1ccc(C(F)(F)F)cc1 | · | – | 86 | · | · | –
O=C(O)CSc1ncnc2scc(-c3ccccc3)c12 | – | – | – | – | – | –
CCCCN1CCc2c1nc1ccc(Br)cc1c2N | 66 | – | · | – | – | –
Cc1noc(C)c1NC(=O)Nc1ccc2c(c1)C(=O)N([C@@H](C)CO)C[C@@H](C)[C@H](CN(C)CC1CC1)OCCCC[C@H](C)O2 | · | – | – | · | · | ·
COc1cc(COCC(O)CN2C(C)CCCC2C)cc(OC)c1OC (stereo unspecified) | – | – | – | – | 88 | –
C[C@@H]1CN([C@@H](C)CO)C(=O)c2cccc(NS(=O)(=O)c3ccc(F)cc3)c2O[C@@H]1CN(C)Cc1ccc(-c2ccccc2)cc1 | · | – | 75 | · | · | –
C[C@@H]1CN([C@@H](C)CO)C(=O)c2cc(NC(=O)Nc3ccc(F)cc3)ccc2O[C@@H]1CN(C)Cc1ccc(C(F)(F)F)cc1 | · | – | 70 | · | · | –
O=[N+]([O-])c1ccc(-c2cnc3ccccc3n2)cc1 | – | · | – | – | – | –
N#CC(C#N)=C(Nc1ccc(F)cc1)SCc1cccc(Br)c1 | 63 | – | 85 | – | ? | –
CNC(=O)C[C@H]1CC[C@@H]2[C@@H](COc3ccc(NC(=O)c4ccc5c(c4)OCO5)cc3C(=O)N2C)O1 | · | – | – | · | · | –
O=C(N/N=C/c1ccc(O)cc1O)c1ccc(CN2C(=O)c3cccc4cccc2c34)cc1 | – | – | 67 | 94 | 50 | –
COc1ccc(NC(=O)Nc2cccc3c2O[C@@H](CN(C)S(C)(=O)=O)[C@H](C)CN([C@@H](C)CO)C3=O)cc1 | · | – | · | · | · | –
Cc1ccc(C(=O)/C=C/c2ccccc2[N+](=O)[O-])cc1 | – | – | – | – | – | –
C[C@H]1CCCCO[C@H](CN(C)Cc2ccc(C(F)(F)F)cc2)[C@@H](C)CN([C@@H](C)CO)C(=O)c2cc(NS(=O)(=O)c3ccc(Cl)cc3)ccc2O1 | · | – | 93 | · | · | –
CCC(C)NS(=O)(=O)c1ccc(S(=O)(=O)N2CCCC3(CCCCC3)C2)cc1 (stereo unspecified) | – | – | – | 86 | – | ·
O=c1c([N+](=O)[O-])cn(Cc2ccccc2)c(=O)n1Cc1ccccc1 | – | – | – | – | 68 | –
FC(F)(Cl)c1nnc2ccc(Cl)nn12 | – | – | 74 | – | – | –
COCCSc1nnc(NC(=O)CS(=O)(=O)c2ccc(C)cc2)s1 | – | – | – | – | – | –
